Many of the other results were omitted from the sample, so hits are more common in it than they were.
mHTT-CaM PPI inh – inhibitors of human mutant huntingtin-calmodulin interaction; P42858; AlphaScreen His-mHTT/GST-CaM binding, luminescence; inhibition, % at 15 µM; 190,000 compounds, 3.6% hits;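 further: 0% = both proteins with DMSO and 100% = one protein alone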
Pf apPOL inh – Pf-apPOL DNA polymerase inhibition; Recombinant Pf-apPOL, molecular beacon fluorescence, 1.5 h; AID 1794808; 210,000 compounds, 0.25% hits; inhibition, % at 10 µM
Starred values were filed as active, the others as inactive. No stated cut-off is given here; in the data, active means inhibition above about 50%; inactive means the rest.

Screening c1cc2c(cc1CNc1ccc3c(c1)CCC3)OCO2 returned mHTT-CaM PPI inh 72* and Pf apPOL inh -3.
CC1(C)Oc2ccc(NC(=O)CCC3CCCC3)cc2O1 was read as mHTT-CaM PPI inh 5 and Pf apPOL inh -5.
Screening Cc1[nH]c2ccccc2c1C(Nc1ccccn1)c1ccc([N+](=O)[O-])cc1 (stereo not given) returned mHTT-CaM PPI inh 97* and Pf apPOL inh -1.
For CCc1ccccc1NC(=O)C1CCCN(c2nccc3sccc23)C1 (stereo not given) the results were mHTT-CaM PPI inh 27 and Pf apPOL inh -4.
For COc1ccc(OC)c(CNS(=O)(=O)c2ccc3[nH]c4c(c3c2)CCCCC4)c1 the results were mHTT-CaM PPI inh 85* and Pf apPOL inh -4.
For CCCC(=O)Nc1ccc(NC(=O)c2ccc([N+](=O)[O-])cc2)cc1 the results were mHTT-CaM PPI inh 5 and Pf apPOL inh -8.
Screening Cc1cc(C)nc(SCC(=O)Nc2ccccc2F)n1 returned mHTT-CaM PPI inh -5 and Pf apPOL inh -7.
`CCN(C)c1nc(-c2cccc(F)c2)c2c(N)n(-c3cccc(F)c3)nc2n1` gave mHTT-CaM PPI inh 57* and Pf apPOL inh 2.
`Cn1nc(C(=O)NCc2ccc(Cl)cc2)c2c1CCN(C(=O)C1CC1)C2` gave mHTT-CaM PPI inh 83* and Pf apPOL inh -6.
O=S(=O)(c1ccccc1)N1CC2c3ccccc3CCN2C1c1ccccc1 (stereo not given) was read as mHTT-CaM PPI inh -15.
For Cc1ccc(C2=NN(C(=O)CN3CCOCC3)C(c3ccccc3C)C2)c(C)c1 (stereo not given) the results were mHTT-CaM PPI inh 86* and Pf apPOL inh -2.
Screening COc1ccc(C2=NN(C(=O)CN(C)C(C)=O)C(c3ccc(Cl)cc3)C2)cc1 (stereo not given) returned mHTT-CaM PPI inh 35 and Pf apPOL inh -10.
Screening CC(=O)N1N=C(c2ccc([N+](=O)[O-])cc2)CC1c1ccccc1 (stereo not given) returned mHTT-CaM PPI inh 15 and Pf apPOL inh -4.
`CC1=NN(C(=S)c2ccc(C)cc2)C(C)(O)C1CC(C)C` (stereo not given) gave mHTT-CaM PPI inh 76*.
O=C(Cn1ccc2c(=O)[nH]ccc21)Nc1cccc(Cl)c1 was read as mHTT-CaM PPI inh 21 and Pf apPOL inh 79*.
Screening CS(=O)(=O)NCCSC1CCCCC1 returned mHTT-CaM PPI inh -1 and Pf apPOL inh 2.
COc1ccc(CNc2ccc([N+](=O)[O-])cc2C)c(OC)c1C was read as mHTT-CaM PPI inh 1 and Pf apPOL inh -6.
Screening CC1C(=O)N(Cc2cn(CCC3OCCO3)nn2)CCS(=O)(=O)N1Cc1ccc(-c2ccccc2)cc1 (stereo not given) returned mHTT-CaM PPI inh 74* and Pf apPOL inh 7.
For Cc1ccccc1CC(=O)N1CCCN(c2cc(-c3ccccc3)[nH]n2)CC1 the results were mHTT-CaM PPI inh 61* and Pf apPOL inh -8.
Screening COc1ccc(NC(=O)N2CCC(CCOc3ccncc3)CC2)cc1 returned mHTT-CaM PPI inh -3 and Pf apPOL inh -4.
For COc1cc(C2C=C(c3cccc(NC(C)=O)c3)Nc3ncnn32)cc(OC)c1OC (stereo not given) the results were mHTT-CaM PPI inh -3 and Pf apPOL inh 61*.
O=C(NCc1ccccn1)c1ccc2c(c1)OCO2 was read as mHTT-CaM PPI inh 100* and Pf apPOL inh -1.
Screening O=C(c1cc2ccccc2[nH]1)N1CCC2(C1)NC(=O)N(Cc1ccc(Cl)cc1)C2=O (stereo not given) returned mHTT-CaM PPI inh 9 and Pf apPOL inh 1.
`COc1ccc(C(=O)N2CCc3c(nc4cc(-c5ccccc5)[nH]n4c3=O)C2)c(OC)n1` gave mHTT-CaM PPI inh 56* and Pf apPOL inh -1.
`CCN(CC)c1ccc(Nc2nc(-c3ccncc3)cs2)cc1` gave mHTT-CaM PPI inh 85* and Pf apPOL inh -4.
`O=C(NCCc1ccccn1)c1cccc(N2CCNC(c3ccccc3)C2)n1` (stereo not given) gave mHTT-CaM PPI inh 16 and Pf apPOL inh -17.
For COc1ccccc1Nc1ncc2c(n1)CCN(Cc1ccc(F)cc1)C2 the results were mHTT-CaM PPI inh -8 and Pf apPOL inh 36.
Screening O=C(NCCCN1CCOCC1)C1CCCN(S(=O)(=O)N2CCCC2)C1 (stereo not given) returned mHTT-CaM PPI inh -2 and Pf apPOL inh -24.
For CC1=C(C(=O)Nc2cccc(C(F)(F)F)c2)C2(CCCCCC2)OC1=O the results were mHTT-CaM PPI inh 98* and Pf apPOL inh -2.
C=CCNc1nc(-c2c(C)nc3ccccn23)cs1 was read as mHTT-CaM PPI inh 9 and Pf apPOL inh 14.
O=C(CN1C(=O)C(c2ccc(F)cc2)=NC12CCCCC2)Nc1ccc(F)c(Cl)c1 was read as mHTT-CaM PPI inh 95* and Pf apPOL inh -6.
Screening CCOc1ccc(C(=O)Nc2ccc(F)cc2F)cc1[N+](=O)[O-] returned mHTT-CaM PPI inh -4 and Pf apPOL inh 0.
CC(C)CSC1=NSC2=NC(=O)/C(=C\c3ccc([N+](=O)[O-])o3)C(=N)N12 was read as mHTT-CaM PPI inh 79* and Pf apPOL inh -3.
For COc1ccccc1-n1ncc2c(C)nnc(SCC(=O)Nc3ccc(F)cc3F)c21 the results were mHTT-CaM PPI inh -4 and Pf apPOL inh -15.
Screening CCn1cnc2cc(NCc3ccc(Cl)cc3)ccc21 returned mHTT-CaM PPI inh 30 and Pf apPOL inh -3.
`CCCCCCN1C[C@@H](n2cc(-c3ccc(F)cc3)nn2)[C@H](O)C[C@@H]1c1ccc(OC)cc1` gave mHTT-CaM PPI inh 4 and Pf apPOL inh -7.
For O=C1NC(=O)/C(=C/c2ccc(Cl)cc2Cl)S1 the results were mHTT-CaM PPI inh 2 and Pf apPOL inh 0.
For N#CC1=C(N)C(C#N)(C#N)C(c2ccccc2I)C2CCCC=C12 (stereo not given) the results were mHTT-CaM PPI inh 11 and Pf apPOL inh -3.
CCCCC(=O)N1CCC2(CC1)NC(=O)c1cc(F)c(F)cc1N2 was read as mHTT-CaM PPI inh -3 and Pf apPOL inh -1.
O=C(Sc1n[nH]c(=O)[nH]c1=O)c1ccc(Cl)cc1 was read as mHTT-CaM PPI inh 37 and Pf apPOL inh -4.
For O=C(Nc1ccccc1F)N1CCC2(CC1)Nc1cc(F)ccc1-n1cccc12 the results were mHTT-CaM PPI inh 33 and Pf apPOL inh 5.
`COc1ccc(CN2COc3ccc4c(c3C2)OC(=Cc2cccnc2)C4=O)cc1` gave mHTT-CaM PPI inh -2 and Pf apPOL inh -8.
CCNC(=O)N(C)Cc1cc(-c2cccc(OC)c2)on1 was read as mHTT-CaM PPI inh -5 and Pf apPOL inh -6.
`O=C(Nc1c2c(nn1-c1cccc(Cl)c1)CS(=O)(=O)C2)c1cc([N+](=O)[O-])ccc1Cl` gave mHTT-CaM PPI inh 0 and Pf apPOL inh -4.
Screening COc1ccc(CNC(=O)[C@@H]2CC=C[C@@H]3CCN(Cc4ccc(OC)c(OC)c4)C(=O)[C@@H]32)cc1 returned mHTT-CaM PPI inh 6 and Pf apPOL inh -5.
`O=C(NCC(=O)N1CC(c2nc(-c3ccccc3)no2)C1)c1ccccc1` gave mHTT-CaM PPI inh -2 and Pf apPOL inh 0.
For Oc1cccc(Nc2nc(-c3ccccc3)cs2)c1 the results were mHTT-CaM PPI inh 33 and Pf apPOL inh -2.
For CCCCCCCCN1C(=O)CCC1=O the results were mHTT-CaM PPI inh -9.
Screening CCOC(=O)N1CCN(c2nc(-c3ccc(C)cc3)nc3ccccc23)CC1 returned mHTT-CaM PPI inh -8 and Pf apPOL inh 2.
Screening NC(=S)N1N=C(c2ccccc2)CC1c1ccccc1 (stereo not given) returned mHTT-CaM PPI inh 7.
Screening Cc1ccc(CNC(=O)N2CC(C(=O)N3CCCC3)C3(CCOCC3)C2)cc1 (stereo not given) returned mHTT-CaM PPI inh -2 and Pf apPOL inh 0.
Cc1nc(C(=O)NCCCN2CCCc3ccccc32)c(C)n1C1CCN(C)CC1 was read as mHTT-CaM PPI inh 97* and Pf apPOL inh -2.

Compound activity: PubChem, University of Kansas High Throughput Screening Laboratory
